This is part of a sample that, as a whole, favours compounds with a hit. Of some 83,000 tested, about 20% had one in any assay.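 Step 1: grow cells in 96-well plates. Step 2: add test compound at a single concentration. Step 3: incubate 48 h. Step 4: record percent growth.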 Calls of active or inactive are those of the source. How the source made its calls: active means growth percent below 10; inactive means the rest.
Assays:
Test in all cases: NCI-60 one-dose screen, 48 h (100 = growth as untreated, 0 = no growth, -100 = all killed)
Settings in all cases: 10 µM unless noted
[1] = system: SR leukemia
[2] = system: RPMI-8226 leukemia
[3] = system: OVCAR-8 ovarian
[4] = system: OVCAR-5 ovarian
[5] = system: OVCAR-4 ovarian
[6] = system: SK-OV-3 ovarian
[7] = system: IGROV1 ovarian
[8] = system: OVCAR-3 ovarian
[9] = system: HS 578T breast
[10] = system: NCI/ADR-RES ovarian

Measured: growth

CCOC(=O)c1c(C)oc2ncnc(Nc3ccc(NC(=O)Nc4ccc(CC)cc4)cc3)c12
inactive: [1] 81.6% | [2] 95.1% | [3] 112% | [4] 107% | [5] 105% | [6] 88.2% | [7] 110% | [8] 118% | [9] 97.7% | [10] 97.2%

CCCCCSc1ccc2nc(NC(=O)OCCC)sc2c1
inactive: [1] 34.2% | [2] 29.6% | [3] 65.8% | [4] 86.3% | [5] 35.1% | [6] 41.9% | [7] 55.4% | [8] 13.3% | [9] 23.9% | [10] 22.7%

CC#Cc1nc(Nc2cc(C)[nH]n2)c2ccccc2n1
inactive: [3] 13.8% [100 µM] | [4] 29.4% [100 µM] | [5] 20% [100 µM] | [6] 29.4% [100 µM] | [10] 20.3% [100 µM]
active: [1] -5.19% [100 µM] | [2] -21.3% [100 µM] | [7] -46.7% [100 µM] | [8] -59% [100 µM]

O=C(Nn1cnc2ccccc21)N1CCCC1
inactive: [1] 76.5% | [2] 150% | [3] 106% | [4] 95.7% | [5] 118% | [6] 104% | [7] 39.4% | [8] 104% | [9] 104% | [10] 119%

COC(=O)c1ccc2[nH]c(O)c(C(=Nc3ccc(N(C)C(=O)CN4CCN(C)CC4)cc3)c3ccc(N)cc3)c2c1
inactive: [2] 84% | [3] 116% | [4] 77.8% | [5] 73.7% | [6] 85.6% | [7] 46.6% | [8] 96.2% | [9] 45.2% | [10] 113%
active: [1] 3.76%

O=c1c2c(c3ccccc3n1-c1ccccc1)NC(=S)NC2c1ccc(Cl)cc1 (stereo not given)
inactive: [1] 26% | [3] 41.3% | [4] 45.5% | [5] 76% | [6] 50.3% | [7] 40.1% | [8] 47.5% | [10] 78.3%
active: [2] 8.62% | [9] -3.16%

Cc1cc(CSc2ccc(Cl)cc2)ccc1N
inactive: [1] 93.5% | [2] 15.5% | [3] 99.8% | [4] 99.6% | [5] 96.9% | [6] 106% | [7] 86% | [8] 97.6% | [10] 95%

COc1cc2c(/C=C3\C(=O)Nc4ccc(Br)cc43)c(Cl)n(C)c2cc1C
active: [1] 0.77% | [2] 0.149% | [7] -10.2% | [8] -23.5% | [10] -17.7%
inactive: [3] 17.8% | [4] 13.4% | [5] 45.6% | [6] 24.7% | [9] 40.2%

COC(=O)/C(Br)=C/c1c[nH]c2ccc(Br)cc12
inactive: [2] 53.9% | [3] 86.6% | [4] 72.3% | [5] 87.2% | [6] 92% | [8] 82.6% | [9] 100% | [10] 80.4%
active: [1] -6.18% | [7] -17.7%

CCCCCCCCCCC(C[N+](C)(C)C/C=C/c1ccccc1)C(O)c1ccccc1 (stereo not given)
active: [1] -46.2% | [2] -50.8% | [5] 8.79% | [7] -70.9% | [8] -50.7%
inactive: [3] 20.5% | [4] 42.6% | [6] 53.1% | [9] 49% | [10] 97.6%

O=C(O)c1occ(Cl)c1Cl
inactive: [1] 92.7% | [2] 100% | [3] 107% | [4] 96.5% | [5] 115% | [6] 109% | [7] 120% | [8] 118% | [9] 115% | [10] 111%

CCOC1=C(Cl)C(=O)C(OCC)=C(Cl)C1=O
inactive: [1] 87.7% | [2] 105% | [3] 104% | [4] 110% | [5] 105% | [6] 93.5% | [7] 99.1% | [8] 105% | [10] 100%

COc1ccc2cc(C(C)C(=O)Nc3ccc(S(=O)(=O)Nc4cc(C)on4)cc3)ccc2c1 (stereo not given)
inactive: [1] 100% | [2] 96.6% | [3] 95.8% | [4] 112% | [5] 100% | [6] 101% | [7] 114% | [8] 110% | [10] 105%

CCCCN(CCC)CCCCCCCCCCN1CCCc2ccccc21
inactive: [1] 10.5% | [3] 102% | [4] 108% | [5] 79.4% | [6] 81.4% | [7] 48.5% | [8] 53.7% | [10] 90.1%
active: [2] -2.32%

N#Cc1ccc(OCc2nc(N)nc(N)c2-c2ccc(Cl)c(Cl)c2)cc1
inactive: [1] 26% | [2] 67.7% | [3] 19.5% | [4] 36.9% | [5] 98.6% | [6] 38.5% | [7] 24.3% | [8] 45.8% | [10] 38.9%

COC(=O)[C@H](Cc1cn(C)cn1)NC(=O)[C@H](CC(=O)OCc1ccccc1)NC(=O)Nc1cc(C(F)(F)F)cc(C(F)(F)F)c1
active: [1] -46.4% [100 µM] | [2] -65.4% [100 µM] | [3] -77.4% [100 µM] | [4] -93.2% [100 µM] | [5] -78% [100 µM] | [6] -100% [100 µM] | [7] -82.4% [100 µM] | [8] -99% [100 µM] | [10] -28.4% [100 µM]

CSCc1ncc(-c2ccc(C(F)(F)F)cc2)c(NC2CCCCCC2)n1
inactive: [1] 13.4% [25 µM] | [3] 75.1% [25 µM] | [4] 97% [25 µM] | [5] 83% [25 µM] | [6] 97.9% [25 µM] | [7] 81.2% [25 µM] | [8] 39.4% [25 µM] | [10] 74.9% [25 µM]
active: [2] 3.14% [25 µM]

COC(=O)[C@H](Cc1cn(C)cn1)NC(=O)[C@@H](NC(=O)Nc1cc(C(F)(F)F)cc(C(F)(F)F)c1)C(C)(C)C
inactive: [4] 39.7% [100 µM] | [10] 78.1% [100 µM]
active: [1] -41.3% [100 µM] | [2] -53.8% [100 µM] | [3] -55.2% [100 µM] | [5] -71.5% [100 µM] | [6] -25.6% [100 µM] | [7] -63% [100 µM] | [8] -99.3% [100 µM]

O=C(Nc1ccc(Cl)c(Cl)c1)O/N=C\c1c(Cl)ccc([N+](=O)[O-])c1Cl
inactive: [4] 12.1% | [6] 61.3% | [10] 16.5%
active: [1] -23.7% | [2] -52.7% | [3] 8% | [5] -65.8% | [7] -45.8% | [8] -99.3%

NC(CSC(c1ccccc1)(c1ccccc1)c1ccccc1)C(=O)NCC(=O)O (stereo not given)
inactive: [1] 34.1% | [2] 49.3% | [3] 70.7% | [4] 94.7% | [5] 100% | [6] 35% | [7] 72.6% | [8] 98% | [10] 108%

CCCCCCC(C)N(CC(C)(C)O)C(=O)c1ccc([N+](=O)[O-])cc1 (stereo not given)
inactive: [1] 89.5% | [2] 96% | [3] 101% | [4] 106% | [5] 108% | [6] 96.3% | [7] 88.1% | [8] 113% | [10] 85.7%

CCCCCCCCCCCCCCCCCC1=NCCN1CS(=O)(=O)O
active: [1] -3.33% | [7] -23.8%
inactive: [2] 65% | [3] 36.1% | [4] 76.9% | [5] 82.4% | [6] 70.4% | [8] 50.9% | [10] 59.2%

C=CN(C)S(C)(=O)=O
active: [8] -14.1%
inactive: [1] 14.2% | [2] 16.8% | [3] 34.8% | [4] 90.9% | [5] 70.4% | [6] 13.8% | [7] 51.5% | [10] 20.1%

CCOc1ccccc1/C=N\N=C(N/N=C/c1ccccc1OCC)N/N=C/c1ccccc1OCC
inactive: [1] 15.7% | [2] 18.8% | [3] 18.4% | [4] 13.9% | [7] 21%
active: [5] 7.81% | [6] 2.98% | [8] -19.7% | [10] 6.36%

O=C(Oc1ccccc1)c1ccccc1Cl
inactive: [1] 104% | [2] 62.9% | [3] 104% | [4] 90.7% | [5] 108% | [6] 101% | [7] 109% | [8] 97.3% | [10] 104%

COc1ccc(Oc2[nH]n(C3=Nc4ccccc4Sc4ccccc43)c(=O)c2C#N)cc1
inactive: [1] 130% | [2] 91.2% | [3] 96.2% | [4] 116% | [5] 112% | [6] 95.5% | [7] 91.6% | [8] 91.8% | [10] 87%

O=C1C=C(OCC=C(C(F)(F)F)C(F)(F)F)c2ccccc2C1=O
inactive: [4] 96.3% | [6] 59.8% | [10] 28.6%
active: [1] -19.7% | [2] -38.7% | [3] -22.8% | [5] -7.2% | [7] -12.4% | [8] -19.9%

CC(O)CCC(C)[N+](=O)[O-] (stereo not given)
inactive: [1] 95.8% | [2] 101% | [3] 104% | [4] 102% | [5] 103% | [6] 101% | [7] 105% | [8] 108% | [10] 111%

N=C(N)N=Nc1ccc(NN=C(N)N)cc1
inactive: [1] 108% | [2] 95.8% | [3] 94.4% | [4] 78.7% | [5] 100% | [6] 24% | [7] 99.8% | [8] 108% | [10] 110%
